# Measured values from PubChem BioAssay (NCI).
# The panel holds about 79,000 compounds, 15% with a hit somewhere; the sample as a whole holds those more often. A number with no mark means an inactive call. Calls of active or inactive are those of the source. Cut-off read from the data, not from the text of the source: active = growth inhibition above about 70%; inactive = the rest.
# What was measured:
# [1] = NCI Yeast Anticancer Drug Screen. Data for the rad50 strain (AID 155);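 note: 0% = growth of vehicle-only cultures of the same strain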; conditions: S. cerevisiae rad50 strain growth inhibition, hits give high values
# How it was run: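 Genetically altered yeast (DNA repair pathway); compound treatment; growth inhibition vs vehicle ctrl.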
# [2] = NCI Yeast Anticancer Drug Screen. Data for the mec2-1 strain (AID 157); conditions: S. cerevisiae mec2-1 strain, hits give high values
# How it was run: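 Using mec2-1 yeast: add compound, measure growth, express inhibition versus vehicle-treated cultures.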
# [3] = NCI Yeast Anticancer Drug Screen. Data for the sgs1 mgt1 strain (AID 161);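 note: 0% = growth of cultures given vehicle only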; conditions: S. cerevisiae sgs1 mgt1 strain, hits give high values
# How it was run: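 Percent growth inhibition was derived by comparing compound-exposed mutant yeast with vehicle-exposed cultures. The strain carries alterations in DNA damage repair.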
# [4] = NCI Yeast Anticancer Drug Screen. Data for the cln2 rad14 strain (AID 165);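 note: 0% = growth equal to vehicle treated cultures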; conditions: S. cerevisiae cln2 rad14 strain, hits give high values
# How it was run: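 Yeast strain cln2 rad14, bearing defects in cell cycle control and DNA repair, serves as the test system; values reflect growth inhibition compared with vehicle.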
# [5] = NCI Yeast Anticancer Drug Screen. Data for the bub3 strain (AID 167); conditions: S. cerevisiae bub3 mutant strain, hits give high values
# How it was run: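 Yeast carrying a defined mutation is treated with each compound, and growth is compared with that of vehicle-exposed cells to give inhibition.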
# [6] = NCI Yeast Anticancer Drug Screen. Data for the mlh1 rad18 strain (AID 175); conditions: S. cerevisiae mlh1 rad18 strain growth inhibition, hits give high values
# How it was run: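 Steps: expose repair-defective yeast to compound; measure growth; express inhibition against vehicle-treated controls.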
# [7] = at 5.0 µM (retest, dose inferred, filed as 0.5)
# [8] = at 50.0 µM (retest, dose inferred, filed as 5.0)
Compound,"growth inhibition [1, 7]","growth inhibition [1, 8]",growth inhibition ([1]; at 50.0 µM),"growth inhibition [2, 7]","growth inhibition [2, 8]",growth inhibition ([2]; at 50.0 µM),"growth inhibition [3, 7]","growth inhibition [3, 8]",growth inhibition ([3]; at 50.0 µM),"growth inhibition [4, 7]","growth inhibition [4, 8]",growth inhibition ([4]; at 50.0 µM),"growth inhibition [5, 7]","growth inhibition [5, 8]",growth inhibition ([5]; at 50.0 µM),"growth inhibition [6, 7]","growth inhibition [6, 8]",growth inhibition ([6]; at 50.0 µM)
CCCCCCCCCCCCCCCCSC(=NCC)NCC,99% (active),99% (active),99.3% (active),67%,99% (active),99.7% (active),98% (active),100% (active),99.6% (active),23%,99% (active),98.3% (active),81% (active),99% (active),99.5% (active),98% (active),99% (active),99.3% (active)
Oc1c(C(Nc2ccccc2)c2ccccc2)ccc2cccnc12 (configuration not stated),-5%,92% (active),96.9% (active),-2%,97% (active),81.2% (active),-4%,94% (active),99% (active),-4%,92% (active),96.2% (active),-8%,94% (active),84% (active),0%,92% (active),96% (active)
Clc1ccc(-n2ncc3c(NCCCN4CCOCC4)ncnc32)cc1,3%,82% (active),56%,6%,70% (active),62.1%,1%,81% (active),82.8% (active),19%,62%,35.4%,16%,77% (active),47.4%,9%,79% (active),75.6% (active)
Oc1ccc(Cl)cc1Cc1cc(Cl)ccc1O,-1%,99% (active),3.65%,-3%,99% (active),10.3%,0%,99% (active),-2.55%,-16%,99% (active),24.6%,-3%,99% (active),16.6%,-5%,99% (active),-7.85%
Nc1cccc2cccc([N+](=O)[O-])c12,-142%,-39%,10.8%,-47%,-40%,11.4%,-52%,1%,16%,-63%,-10%,62%,-74%,-86%,-19.9%,-130%,-68%,21.4%
OC(c1cc(C23CC4CC(CC(C4)C2)C3)nc2c(Cl)cc(Cl)cc12)C1CCCCN1 (configuration not stated),99% (active),98% (active),98.7% (active),99% (active),99% (active),98.8% (active),99% (active),99% (active),68.9%,99% (active),98% (active),99.1% (active),99% (active),98% (active),98.5% (active),99% (active),98% (active),98.8% (active)
Cc1ccc(Nc2ccc(O)c3c2C(=O)c2c(O)ccc(Nc4ccc(C)cc4)c2C3=O)cc1,5%,4%,10.3%,1%,-1%,7.15%,12%,14%,12.8%,0%,-1%,72.5% (active),-2%,-5%,-3.8%,-2%,-65%,17.4%
O=C1C(=O)c2cc([N+](=O)[O-])ccc2-c2ccccc21,45%,97% (active),98.7% (active),34%,97% (active),95.8% (active),32%,95% (active),96.2% (active),19%,96% (active),96.3% (active),43%,89% (active),98.1% (active),54%,97% (active),97.8% (active)
NC(=S)N/N=C/c1ncccc1O,-157%,-91%,24.4%,-50%,19%,80.2% (active),-63%,-30%,7.55%,-68%,-73%,-23.4%,-74%,-78%,-7.5%,-123%,-101%,21.4%
